Test results as given in PubChem BioAssay (Tox21).
Inconclusive results are not listed. The source made the active and inactive calls. Calls follow the shape of the dose curve; as a rule, active = well fitted cell-killing curve with a large enough effect in the repeat runs; inconclusive = weak or mixed curves, or effect the other way; inactive = flat fitted curve, though single readings scatter.

Test: Human pregnane X receptor (PXR) small molecule agonists, qHTS cell viability counter screen (AID 1346977); also: nearly all actives have a fitted effect of over 50% in size
Settings: PXR-Luc HepG2 viability, CellTiter-Fluor, 24 h; series mostly up to 92.4 µM; activity change, negative = cytotoxicity: at the top concentration
Source text: U.S. Tox21 Program National Center for Advancing Translational Sciences [NCATS] NIH Chemical Genomics Center [NCGC] U.S. Environmental Protection Agency [EPA] National Institutes of Environmental Health Sciences [NIEHS] National Toxicology Program [NTP] U.S. Food and Drug Administration [FDA] Tox21 Assay Overview: The human pregnane X receptor (hPXR) regulates the expression of several drug metabolizing enzymes and induction of these proteins is a major mechanism for developing drug resistance in cancer. One such key enzyme catalyzing the drug metabolism is cytochrome P450 3A4 (CYP3A4). Changes in CYP3A4 expression affect drug metabolism, thereby reducing the therapeutic efficacy and altering toxicological response to a drug and which finally causes adverse drug interaction. To screen Tox21 libraries for compounds that activate hPXR-mediated CYP3A4 gene expression, PXR-Luc HepG2 cells were used. Also cytotoxicity of the compounds was tested in parallel by measuring the cell viability using CellTiter-Fluor assay system in the same wells.
Tox21 Assay Protocol Summary: PXR-Luc HepG2 cells were dispensed at 2,000 per well in 5uL of assay medium containing 5% charcoal-stripped FBS into white solid bottom 1536-well plates (Corning Life Sciences, Corning, NY) using a Multidrop Combi (Thermo Scientific, Waltham, MA) dispenser. The assay plates were incubated at 37 C and 5% CO2 for 5hr, and then 23nL of compounds dissolved in DMSO and positive control were transferred using a Pintool station (Wako, San Diego, CA). The assay plates were incubated at 37C and 5% CO2 for 24hr. For cytotoxicity read, after 23hr incubation at 37C, 1uL CellTiter-Fluor reagent (Promega Corporation, Madison, WI) was added to each well of the assay plates using Flying Reagent Dispenser (FRD, Aurora Discovery, San Diego, CA). After 1hr incubation at 37C and 5% CO2, the fluorescence signal was quantified using a ViewLux plate reader (PerkinElmer, Shelton, CT).
% is scaled to controls: 0 for no effect and ±100 for the full control effect; potency is read from the fitted curve at half-maximal effect.

| Compound | activity change, negative = cytotoxicity | Potency |
| --- | --- | --- |
| O=C(O)CC(Cl)C(=O)O (stereo not given) | -0.493% (inactive) |  |
| C=CC(=O)OC(C)(C)C | 3.11% (inactive) |  |
| C=CC(C)=O | -1.81% (inactive) |  |
| Nc1nc(=S)[nH][nH]1 | 6.59% (inactive) |  |
| N#Cc1cc(I)c(O)c(I)c1 |  | 43.3 µM (active) |
| CCOC(=O)C(Cl)C(C)=O (stereo not given) | -0.664% (inactive) |  |
| CNP(=O)(OC)Oc1ccc(C(C)(C)C)cc1Cl (stereo not given) | -10.6% (inactive) |  |
| C=CC(=O)OCCCCO | -19% (inactive) |  |
| O=S(=O)(Cl)c1ccccc1 | 20.7% (inactive) |  |
| CCCCN=C=O | 4.41% (inactive) |  |
| COC(N)=O | -2.93% (inactive) |  |
| COc1nn(C(=O)NS(=O)(=O)c2ccccc2OC(F)(F)F)c(=O)n1C | -1.46% (inactive) |  |
| CC1C(=O)C[C@]2(C(C)C)C[C@H]12 (stereo not given in full) | 8.86% (inactive) |  |
| CCN(C)N=O | 24.6% (inactive) |  |
| CCCCC(CC)COP(=O)(Oc1ccccc1)Oc1ccccc1 (stereo not given) | 10.1% (inactive) |  |
| CCC(Br)(CC)C(=O)NC(N)=O | 2.43% (inactive) |  |
| CC1(C)[C@H](C=C(Cl)Cl)[C@@H]1C(=O)O[C@@H](C#N)c1cccc(Oc2ccccc2)c1 | 17.9% (inactive) |  |
| O=C(CBr)OCc1ccccc1 | 13.6% (inactive) |  |
| Clc1cccc(SC2CCNCC2)n1 | -3.98% [at 42.5 µM] (inactive) |  |
| CCCCCCC#N | 0.673% (inactive) |  |

| Compound | activity change, negative = cytotoxicity | Potency |
| --- | --- | --- |
| CC(O)(CS(=O)(=O)c1ccc(F)cc1)C(=O)Nc1ccc(C#N)c(C(F)(F)F)c1 (stereo not given) | -13.9% [at 42.5 µM] (inactive) |  |
| O=C(O)C(F)(F)C(F)(F)C(F)(F)C(F)(F)C(F)(F)C(F)(F)C(F)(F)C(F)(F)C(F)(F)C(F)(F)F | 1.86% (inactive) |  |
| O=C(CBr)Nc1ccc(Cl)cc1C(=O)c1ccccc1F | -1.5% [at 42.5 µM] (inactive) |  |
| Clc1cccc2ccccc12 | -2.43% (inactive) |  |
| Cc1ccccc1C(=O)Nc1cccc(OC(C)C)c1 | 9.4% (inactive) |  |
| NC(=O)CI | -3.65% (inactive) |  |
| CC/C(=N\OC/C=C/Cl)C1=C(O)CC(C2CCOCC2)CC1=O (stereo not given) | 8.99% (inactive) |  |
| CC(=O)CCC(C)=O | 9.75% (inactive) |  |
| C=CC(=O)NCNC(=O)C=C | 1.87% (inactive) |  |
| CN1C(=O)C(O)N=C(c2ccccc2)c2cc(Cl)ccc21 (stereo not given) | 11.4% (inactive) |  |
| CN1C(=O)NC(=O)C(C)(C2=CCCCC2)C1=O (stereo not given) | 2.13% [at 42.5 µM] (inactive) |  |
| CC1Sc2c(C(=O)O)c(=O)c3cc(F)c(N4CCNCC4)cc3n21 (stereo not given) | -4.81% [at 42.5 µM] (inactive) |  |
| ClCC(Br)CBr (stereo not given) | 6.59% (inactive) |  |
| COc1cc(Cl)c(OC)cc1Cl | 14.9% (inactive) |  |
| Cc1cc(=O)[nH]o1 | -0.709% (inactive) |  |
| COC(=O)C(C)N(C(=O)Cc1ccccc1)c1c(C)cccc1C (stereo not given) | -18.6% (inactive) |  |
| O=C(Nc1ccccc1)Nc1ccnc(Cl)c1 |  | 43.3 µM (active) |
| C[C@]12CC[C@H]3[C@@H](CCC4=CC(=O)CC[C@@H]43)[C@@H]1CC[C@@H]2OC(=O)CCC1CCCCC1 | 0.251% [at 42.5 µM] (inactive) |  |
| CC(=O)[C@H]1CC[C@H]2[C@@H]3CC[C@H]4C[C@](C)(O)CC[C@]4(C)[C@H]3CC[C@]12C | 11.4% [at 42.5 µM] (inactive) |  |
| IC(I)=C(I)I |  | 17.2 µM (active) |
